These results are taken from PubChem BioAssay (NCI).

The panel holds about 83,000 compounds, 20% with a hit somewhere; the sample as a whole holds those more often.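 Results are percent growth after 48 hours of single-concentration exposure. 100 means growth as in untreated cells, lower positive values show inhibition; negative values down to -100 show cell death.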 The source made the active and inactive calls. The calls were made as follows: active = growth percent below 10; inactive = the rest.

The experiment concerns HL-60(TB) leukemia. In words: NCI-60 one-dose screen, 48 h (100 = growth as untreated, 0 = no growth, -100 = all killed). Conditions: 10 µM unless noted.
`COc1ccc(C(=O)N2CCN(C(=O)c3cc(OC)c(OC)c(OC)c3)CC2)cc1OCCCCOc1cc2c(cc1OC)C(=O)N1CCC[C@H]1C=N2`: the growth was 147% (inactive).

Regarding `Nc1ncc(-c2ccc3ncnc(N4CCc5cc(F)c(Cl)cc54)c3c2)cc1C(F)(F)F`, the growth is 21.5% (inactive).

For `COc1ccc(/C=C/c2nc(NCCCN(C)C)c3ccccc3n2)cc1`, the growth is 88.3% (inactive).

Take `COc1cc2c3cc1Oc1c(OC)c(OC)cc4c1C(Cc1ccc(O)c(c1)Oc1ccc(cc1)CC3N(C)CC2)N(C)CC4` (stereo not given): the growth is -32.4% (active).

As for `CC(C)(C)NCC(O)COc1c(Br)c(Br)c(Br)c2c1OC(C)(C)C2` (stereo not given), the growth was -59.3% (active).

For `Cc1ccc(C(=O)N(CCCN)[C@@H](c2nc3cc(Cl)ccc3c(=O)n2Cc2ccccc2)C(C)C)cc1`, the growth was -58.3% (active).

In the case of `COc1ccc(NC(=O)c2ccc(-c3ccccc3)cc2)c(C(N)=O)c1`, the growth was 61.7% (inactive).

As for `Cc1ccc(C2=NN(c3ccc(S(N)(=O)=O)cc3)C(c3cn(-c4ccccc4)nc3-c3ccccc3)C2)cc1` (stereo not given), the growth was 16.5% (inactive).

`CS(=O)(=O)N1CCN(Cc2cc3nc(-c4cccc5[nH]ncc45)nc(N4CCOCC4)c3s2)CC1` (tested in a mixture with another compound): the growth is 5.83% (active).

Turning to `COc1ccc(S(=O)(=O)c2ccc(C(N)=O)cc2)cc1NC(=O)c1[nH]c(C)c2c1CCCCC2=O`, the growth was 4.2% (active).

`COc1ccc(-c2cscc2N)cc1`: the growth was 18.7% [100 µM] (inactive).

With `O=C1/C(=C\c2ccccn2)c2ccccc2N1c1c(Cl)cccc1Cl`, the growth was 1.39% (active).

For the compound `NC1=Nc2cc(OCCCCN3Cc4ccccc4C3)c(OCC3CC3)cc2C12CCCC2`, the growth was 20.2% (inactive).

Regarding `COc1ccc(/C=C2\CCC/C(=C\c3ccc(OC)c(OC)c3)C2=O)cc1OC`, the growth was 3.46% (active).

Consider `C[C@]12CC[C@@H]3c4ccc(O)c([N+](=O)[O-])c4CC[C@H]3[C@@H]1CC[C@@H]2NS(=O)(=O)c1ccc(C(F)(F)F)cc1`, for which the growth is -11.6% (active).

With `O=C1C=C(OCC=C(C(F)(F)F)C(F)(F)F)c2ccccc2C1=O`, the growth was -30% (active).

As to `C[C@]12C[C@@H](c3ccoc3)OC(=O)[C@@H]1CC[C@]1(C)[C@@H]2CC[C@@H](O)[C@]1(C)O`, the growth is 9.31% (active).

`COc1ccc2nc3cc(Cl)ccc3c(NCCCCCN3CCCCC3)c2c1`: the growth was -42.2% (active).

For the compound `CCOC(=O)c1cc(C(=O)c2cc(OC)c(OC)c(OC)c2)n2ccc(-c3cc[n+](CC(=O)c4cc(OC)c(OC)c(OC)c4)cc3)cc12`, the growth was 32.9% (inactive).

Consider `CC(=O)N(CC(O)CO)c1c(I)c(C(=O)NCCO)c(I)c(C(=O)NCC(O)CO)c1I` (stereo not given), for which the growth was 92.2% (inactive).

In the case of `COC(=O)c1cc([N+](=O)[O-])cc([N+](=O)[O-])c1Cl`, the growth was 55.4% (inactive).

Take `COc1ccc(/C=N\Nc2nc(SCC(C)C)nc(-c3ccc(OC)cc3)c2C#N)cc1`: the growth is 35.8% (inactive).

Turning to `Cc1nc2sc(C(=O)Nc3ccccc3)c(N)c2cc1C(C)O` (stereo not given), the growth is -2.23% (active).

As for `Nc1ccc(-c2nc3ccc4[nH]ncc4c3c3c2CCCC3)cc1F`, the growth was 8.91% (active).

Take `O=[N+]([O-])c1ccccc1/C=N\NC(=S)N/N=C/c1ccccc1[N+](=O)[O-]`: the growth is 9.57% (active).

With `O=C(Nc1ccc(Cl)cc1F)c1cc(F)ccc1O`, the growth was -43.8% (active).

With `CCCc1cc(=O)oc2c3c(c4c(c12)OC(C)(C)C=C4)O[C@@H](C)[C@H](C)C3=O`, the growth was 48.3% (inactive).

As for `Clc1ccc2[nH]c3c(NCCCN4CCOCC4)ncnc3c2c1`, the growth was 36.3% (inactive).

Turning to `CSc1nc(CC(C)C)c(C#N)c(=O)n1C`, the growth is 78.7% (inactive).

On to `N/C(=N\C(N)=N\c1nc2ccccc2s1)c1cnccn1`, for which the growth was 0.412% (active).

For `CCN(CC)CCCCCCCNc1cc(OC)cc2c(C)ccnc12`, the growth was 56.2% (inactive).

Consider `O=[N+]([O-])c1cccc2nsnc12`, for which the growth was 104% (inactive).

Turning to `C=C(C)[C@@H]1CC[C@]2(C(=O)OC)CC[C@]3(C)[C@H](CC[C@@H]4[C@@](C)(CC/C(N)=N/O)[C@H](C(=C)C)CC[C@]43C)[C@@H]12`, the growth was 92.2% (inactive).

Consider `CN(C)CC/C=C1\c2ccccc2Sc2ccc(Cl)cc21`, for which the growth is 94.2% (inactive).

Take `O=C(Nc1ccccc1)Nc1ccc(Nc2ncnc3sc4c(c23)CCCC4)cc1`: the growth was 97% (inactive).

Take `Cc1ccn2c3c(c(C(=O)O)c2c1)C(=O)c1ccccc1C3=O`: the growth was 73.2% (inactive).

As to `CC(=O)O[C@]1(C(C)=O)CC[C@H]2[C@@H]3C=C(Cl)C4=CC(=O)CC[C@]4(C)[C@H]3CC[C@@]21C`, the growth is 104% (inactive).

With `O=C(Nc1ncc(Cc2ccccc2)s1)c1cc(-c2ccccc2)nc2ccccc12`, the growth was 99.2% (inactive).

`O=C(N/N=C1\SCC(=O)N1c1ccccc1)c1cc(-c2cc3ccccc3o2)nn1-c1ccccc1`: the growth was 112% (inactive).

With `COc1cccc(C(=O)Nc2ccc(CN3CCc4nc5cc(OC)c(OC)cc5cc43)cc2)c1`, the growth is 60% (inactive).
